Values joined by “and” are separate entries in the source; they are usually repeats but may differ in a detail not shown here. Equal values may be shown once. Inconclusive results are not listed. Where a call stands in place of a potency, no number is given. Active and inactive are the calls of the source. Unless noted, calls follow the shape of the full dose curve.
Columns and labels:
[1] = Nuclear factor erythroid 2-related factor 2/antioxidant responsive element (Nrf2/ARE) small molecule agonists: qHTS cell viability counter screen in human keratinocytes (AID 1919968; active = well fitted curve in the direction sought with a large enough effect in the repeat runs; an effect the other way counts as inactive or inconclusive; also: nearly all actives have a fitted effect of over 55% in size; also: potency is read from the fitted curve at half-maximal effect); settings: KeratinoSens HaCaT ARE cells viability, CellTiter-Fluor, 24 h; series mostly up to 92.4 µM
In short: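 In human HaCaT keratinocytes stably expressing an ARE-driven luciferase, compound exposure lasted 23 h at 37 C under 5% CO2. Viable cells are quantified with a protease-based fluorogenic reagent (CellTiter-Fluor) read 1 h after addition.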

[2] = Nuclear factor erythroid 2-related factor 2/antioxidant responsive element (Nrf2/ARE) small molecule agonists: luciferase reporter gene qHTS assay in human keratinocytes (AID 1919969); settings: KeratinoSens HaCaT ARE-luciferase, luminescence, 24 h; series mostly up to 92.4 µM; also: nearly all actives have a fitted effect of over 35% in size; also: potency is read from the fitted curve at half-maximal effect
[3] = molecular target: Gonadotropin-releasing hormone receptor (Homo sapiens) (UniProt P30968); assay: Human gonadotropin-releasing hormone receptor (GnRHR) small molecule agonists, calcium flux assay in GnRHR-HEK293 cells (AID 1920063); settings: calcium flux fluorescence, agonist mode; series mostly up to 57.6 µM; also: nearly all actives have a fitted effect of over 35% in size
In short: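 Intracellular calcium rise is the read-out: engineered human GnRHR HEK293 cells, dye-loaded, are exposed to DMSO-dissolved compounds and fluorescence at Ex/Em 480/540 is tracked for 3 min.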

[4] = molecular target: KiSS-1 receptor (Homo sapiens) (UniProt Q969F8); assay: Human kisspeptin (KISS1R) small molecule agonists, calcium flux assay in KISS1R-HEK293 cells (AID 1920064; active = well fitted curve in the direction sought with a large enough effect in the repeat runs; an effect the other way counts as inactive or inconclusive); settings: KISS1R-HEK293, calcium flux fluorescence, agonist; series mostly up to 76.8 µM
In short: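 Concentration-response testing used 15 concentrations in triplicate on human KISS1R-expressing HEK293 cells. Calcium-dependent fluorescence (Ex/Em 480/540) was followed kinetically for 3 min after compound transfer.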

[5] = G protein-coupled receptor (GPCR) small molecule agonists, calcium flux assay: HEK293 wild type cell line counter screen (AID 1920065); settings: HEK293 WT calcium flux, fluorescence, agonist mode; series mostly up to 57.6 µM
In short: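 Fluorescence intensity signals activation. After overnight (18 h) culture and a 1 h calcium dye load at 37 C, compounds are added by pin tool and the plate read at 480/540 nm for 3 min in 1 s steps.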

[6] = p53 small molecule agonists, cell-based qHTS assay with human liver microsomes (AID 1963577); settings: HCT-116 p53RE-bla with human liver microsomes, ratio, 16 h; series mostly up to 66 µM
In short: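 p53RE-bla cells, 4,000/well, compound added after 5 h, with human liver microsomes 0.5 mg/mL and NADPH 0.5 mg/mL final; 16 h at 37 C, then LiveBLAzer 2 h RT, fluorescence.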

[7] = p53 small molecule agonists, cell-based qHTS assay with rat liver microsomes (AID 1963578); settings: HCT-116 p53RE-bla, beta-lactamase ratio, 16 h; series mostly up to 66 µM
In short: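 p53RE-bla cells, 4,000/well, pre-incubated 5 h, then given compounds plus rat liver microsomes (0.5 mg/mL final) and NADPH (0.5 mg/mL final). Incubation 16 h at 37 C; beta-lactamase reporter read by LiveBLAzer fluorescence after 2 h at room temperature.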

[8] = p53 small molecule agonists, cell-based qHTS assay with human liver microsomes: qHTS cell viability counter screen (AID 1963579); settings: p53RE-bla HCT-116 viability, ATP luminescence, 16 h, HLM; series mostly up to 66 µM; also: nearly all actives have a fitted effect of over 45% in size; also: potency is read from the fitted curve at half-maximal effect
In short: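 p53RE-bla cells, 4,000/well, dosed 5 hours after plating, with human liver microsomes (0.5 mg/mL final) plus NADPH (0.5 mg/mL final), 16 hours at 37 C. Viability read as CellTiter-Glo luminescence after 30 min at room temperature.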

[9] = p53 small molecule agonists, cell-based qHTS assay with rat liver microsomes: qHTS cell viability counter screen (AID 1963580); settings: p53RE-bla HCT-116 + rat microsomes, ATP viability, 16 h; series mostly up to 66 µM; also: nearly all actives have a fitted effect of over 45% in size; also: potency is read from the fitted curve at half-maximal effect
In short: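 Counter screen for cytotoxicity under metabolic activation: rat liver microsomes and NADPH, 0.5 mg/mL final each, added with compounds to p53RE-bla HCT-116 cells; 16 h at 37 C, then ATP luminescence read.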

[10] = molecular target: 5-hydroxytryptamine receptor 2A (Homo sapiens) (UniProt P28223); assay: 5-hydroxytryptamine receptor 2A (HTR2A) small molecule antagonists, cell-based qHTS assay (AID 1963586); settings: HTR2A-CHO cells, DOI-induced calcium flux, fluorescence; series mostly up to 61.5 µM; also: nearly all actives have a fitted effect of over 45% in size; also: potency is read from the fitted curve at half-maximal effect
In short: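 CHO cells stably expressing human HTR2A were plated for 18 h at 37 C, then loaded with calcium dye for 1 h. Compounds were preincubated 5 min at room temperature before DOI (4 nM solution) was added. Kinetic fluorescence was read for 3 min.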

[11] = molecular target: 5-hydroxytryptamine receptor 2A (Homo sapiens) (UniProt P28223); assay: 5-hydroxytryptamine receptor 2A (HTR2A) small molecule agonists, cell-based qHTS assay (AID 1963587); settings: HTR2A-CHO cells, calcium flux fluorescence, agonist mode; series mostly up to 76.8 µM; also: nearly all actives have a fitted effect of over 30% in size
In short: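 HTR2A-CHO cells, plated 18 h at 37 C/5% CO2, dye-loaded 1 h at 37 C; compounds in DMSO added by pin tool (agonist mode). Intracellular calcium flux read as kinetic fluorescence on FDSS over 2 min at 1 s intervals.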

[12] = molecular target: Muscarinic acetylcholine receptor M1 (Homo sapiens) (UniProt P11229); assay: Cholinergic receptor muscarinic 1 (CHRM1) small molecule antagonists, cell-based qHTS assay (AID 1963588); settings: CHRM1-CHO antagonist mode, calcium flux fluorescence; series mostly up to 61.5 µM; also: nearly all actives have a fitted effect of over 40% in size
In short: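 Compounds were tested at 15 concentrations in three independent runs. Dye-loaded CHRM1-CHO cells were exposed 5 min at room temperature before stimulation by acetylcholine added at 50nM. Intracellular calcium was read kinetically on FDSS for 3 min.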

[13] = molecular target: Muscarinic acetylcholine receptor M1 (Homo sapiens) (UniProt P11229); assay: Cholinergic receptor muscarinic 1 (CHRM1) small molecule agonists, cell-based qHTS assay (AID 1963589); settings: CHRM1-CHO cells, agonist mode, calcium flux fluorescence; series mostly up to 76.8 µM; also: nearly all actives have a fitted effect of over 35% in size
In short: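 Fluorescent calcium dye reports M1 activation in stably transfected CHO cells. Compounds, 15 concentrations, added after 1 h dye loading at 37 C; kinetic reading at 1 sec intervals.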

[14] = cAMP Responsive Elements (CRE) small molecule agonists, cell-based qHTS assay (AID 1963590); settings: CRE-bla HEK293T, beta-lactamase FRET ratio, 3 h; series mostly up to 92.4 µM
In short: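 Compound exposure lasted 3 h at 37 C/5% CO2 in CRE-bla HEK 293T cells grown in assay medium with 10% dialyzed FBS and 25 mM HEPES. Reporter signal came from LiveBLAzer B/G FRET substrate, 2 h, room temperature.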

[15] = cAMP Responsive Elements (CRE) small molecule antagonists, cell-based qHTS assay (AID 1963591; active = well fitted inhibition curve with a large enough effect in the signal ratio in the repeat runs, not every such curve was filed as active; the % refers to the signal ratio; also: potency is read from the fitted curve at half-maximal effect); settings: CRE-bla HEK293T, beta-lactamase FRET ratio; series mostly up to 92.4 µM
In short: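 Stimulation used NKH477 at a final 0.25 uM for 3 h in compound-treated CRE-bla HEK293T cells, seeded 18 h beforehand. Reporter activity was measured with LiveBLAzer B/G FRET substrate after 2 h at room temperature.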

[16] = molecular target: Beta-2 adrenergic receptor (Homo sapiens) (UniProt P07550); assay: Adrenergic beta2 receptor (ADRB2) small molecule antagonists, cell-based qHTS assay (AID 1963592); settings: CHO-ADRB2 cells, isoproterenol-stimulated cAMP HTRF ratio, 0.5 h; series mostly up to 92.4 µM; also: nearly all actives have a fitted effect of over 50% in size; also: potency is read from the fitted curve at half-maximal effect
In short: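 Assay format: CHO-ADRB2 cells, 18-20hr seeding at 37C/5% CO2, then compound plus 1nM isoproterenol agonist mix for 0.5hr RT. Homogeneous time-resolved fluorescence cAMP detection after 1hr, expressed as 665/615 nm ratio.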

[17] = molecular target: D(2) dopamine receptor (Homo sapiens) (UniProt P14416); assay: Dopamine D2 receptor (DRD2) small molecule agonists, cell-based qHTS assay (AID 1963594); settings: HEK293-DRD2 cAMP HTRF, agonist mode, 30 min; series mostly up to 92.4 µM; also: nearly all actives have a fitted effect of over 35% in size
In short: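 HEK293 cells stably expressing DRD2 were cultured 24 h at 37 C, then given Ro20-1724 (0.1 mM final) and compounds for 10 min at room temperature. NKH477 (200nM) was then added for 30 min. cAMP was read by HTRF.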

[18] = molecular target: D(2) dopamine receptor (Homo sapiens) (UniProt P14416); assay: Dopamine D2 receptor (DRD2) small molecule antagonists, cell-based qHTS assay (AID 1963595; active = well fitted inhibition curve with a large enough effect in the signal ratio in the repeat runs, with a control signal flat; the % refers to the signal ratio); settings: HEK293-DRD2 cAMP HTRF antagonist mode; series mostly up to 92.4 µM
In short: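 Antagonist mode in DRD2-HEK293 cells: after compound addition with 0.1 mM Ro20-1724, cells received quinpirole (12 nM) and NKH477 (200 nM) for 30 min at room temperature; HTRF cAMP read after 1 h detection.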

[19] = molecular target: Beta-2 adrenergic receptor (Homo sapiens) (UniProt P07550); assay: Adrenergic beta2 receptor (ADRB2) small molecule agonists, cell-based qHTS assay (AID 1963593); settings: CHO-ADRB2 cells, cAMP HTRF, 30 min; series mostly up to 92.4 µM;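 also: CHO cells stably overexpressing human ADRB2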
In short: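 CHO cells stably over-expressing ADRB2 were plated overnight at 37C, then dosed with compounds plus a stimulation mix containing 100uM IBMX and 25uM Ro-20-1724 for 0.5hr at room temperature. cAMP was measured by HTRF competition, 1hr.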

[20] = p53 small molecule agonists, cell-based qHTS assay (AID 1963582; active = well fitted activation curve with a large enough effect in the signal ratio in the repeat runs, not every such curve was filed as active; the % refers to the signal ratio); settings: HCT-116 p53RE-bla reporter, beta-lactamase FRET ratio, 16 h; series mostly up to 66 µM
In short: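 After plating, p53RE-bla cells sat 5 h in the incubator; compounds or DMSO vehicle were pinned in; a 16 h incubation at 37 C followed; FRET substrate was added and, 2 h later at RT, fluorescence was measured.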

D(2) dopamine receptor (Homo sapiens), sequence (P14416 whole entry, looked up): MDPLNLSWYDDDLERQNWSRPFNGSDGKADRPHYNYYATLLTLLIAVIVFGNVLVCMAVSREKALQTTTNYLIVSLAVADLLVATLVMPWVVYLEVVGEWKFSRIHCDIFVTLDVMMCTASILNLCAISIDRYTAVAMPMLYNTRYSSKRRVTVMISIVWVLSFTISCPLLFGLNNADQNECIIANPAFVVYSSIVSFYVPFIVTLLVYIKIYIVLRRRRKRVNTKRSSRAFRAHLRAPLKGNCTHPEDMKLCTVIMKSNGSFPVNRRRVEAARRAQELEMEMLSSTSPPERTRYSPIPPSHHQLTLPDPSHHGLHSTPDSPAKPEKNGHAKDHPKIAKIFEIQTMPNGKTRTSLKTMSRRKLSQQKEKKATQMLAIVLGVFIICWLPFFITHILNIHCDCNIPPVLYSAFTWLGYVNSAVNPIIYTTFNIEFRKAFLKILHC
5-hydroxytryptamine receptor 2A (Homo sapiens), sequence (P28223 whole entry, looked up): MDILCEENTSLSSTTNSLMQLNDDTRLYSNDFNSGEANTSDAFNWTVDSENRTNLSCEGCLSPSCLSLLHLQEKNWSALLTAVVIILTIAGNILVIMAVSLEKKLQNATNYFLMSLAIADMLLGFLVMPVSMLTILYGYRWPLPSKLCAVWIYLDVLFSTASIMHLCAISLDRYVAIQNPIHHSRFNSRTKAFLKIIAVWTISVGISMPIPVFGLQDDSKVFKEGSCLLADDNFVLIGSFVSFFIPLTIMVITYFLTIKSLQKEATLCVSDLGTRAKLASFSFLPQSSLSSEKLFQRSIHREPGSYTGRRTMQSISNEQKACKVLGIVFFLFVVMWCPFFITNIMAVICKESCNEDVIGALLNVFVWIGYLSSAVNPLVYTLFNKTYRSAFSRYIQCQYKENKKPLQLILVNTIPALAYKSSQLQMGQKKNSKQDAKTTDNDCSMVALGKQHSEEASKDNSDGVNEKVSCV
Gonadotropin-releasing hormone receptor (Homo sapiens), sequence (P30968 whole entry, looked up): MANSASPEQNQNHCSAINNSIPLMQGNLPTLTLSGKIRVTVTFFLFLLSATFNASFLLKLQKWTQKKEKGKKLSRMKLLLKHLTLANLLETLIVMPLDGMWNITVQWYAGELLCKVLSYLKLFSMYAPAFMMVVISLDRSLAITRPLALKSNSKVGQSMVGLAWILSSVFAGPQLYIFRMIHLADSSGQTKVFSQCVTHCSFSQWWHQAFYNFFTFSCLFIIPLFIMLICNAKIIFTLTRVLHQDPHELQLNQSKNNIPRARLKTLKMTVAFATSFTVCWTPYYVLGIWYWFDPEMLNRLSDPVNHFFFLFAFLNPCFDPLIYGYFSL
Muscarinic acetylcholine receptor M1 (Homo sapiens), sequence (P11229 whole entry, looked up): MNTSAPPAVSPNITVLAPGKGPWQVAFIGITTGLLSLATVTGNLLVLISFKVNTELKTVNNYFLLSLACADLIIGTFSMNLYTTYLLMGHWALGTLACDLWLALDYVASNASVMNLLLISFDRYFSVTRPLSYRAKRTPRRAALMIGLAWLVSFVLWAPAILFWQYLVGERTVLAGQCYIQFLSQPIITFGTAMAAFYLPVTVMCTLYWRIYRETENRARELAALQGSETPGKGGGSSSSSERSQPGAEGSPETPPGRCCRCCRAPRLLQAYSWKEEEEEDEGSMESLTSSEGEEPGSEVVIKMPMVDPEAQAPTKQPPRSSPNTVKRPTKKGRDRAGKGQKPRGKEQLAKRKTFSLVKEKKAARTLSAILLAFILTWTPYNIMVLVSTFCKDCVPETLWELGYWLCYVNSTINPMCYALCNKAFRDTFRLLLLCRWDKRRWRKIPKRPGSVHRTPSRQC
KiSS-1 receptor (Homo sapiens), sequence (Q969F8 whole entry, looked up): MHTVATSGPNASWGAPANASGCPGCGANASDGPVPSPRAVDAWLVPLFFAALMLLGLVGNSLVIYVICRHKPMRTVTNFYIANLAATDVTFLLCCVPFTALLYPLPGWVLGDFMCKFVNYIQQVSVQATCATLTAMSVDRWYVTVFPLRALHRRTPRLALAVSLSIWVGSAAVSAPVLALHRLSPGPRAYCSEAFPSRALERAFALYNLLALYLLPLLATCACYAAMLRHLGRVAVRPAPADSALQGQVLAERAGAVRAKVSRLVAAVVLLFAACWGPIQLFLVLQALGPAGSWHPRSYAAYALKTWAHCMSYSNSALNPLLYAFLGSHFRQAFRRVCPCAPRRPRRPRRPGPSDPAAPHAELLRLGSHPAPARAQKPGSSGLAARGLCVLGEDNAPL
Beta-2 adrenergic receptor (Homo sapiens), sequence (P07550 whole entry, looked up): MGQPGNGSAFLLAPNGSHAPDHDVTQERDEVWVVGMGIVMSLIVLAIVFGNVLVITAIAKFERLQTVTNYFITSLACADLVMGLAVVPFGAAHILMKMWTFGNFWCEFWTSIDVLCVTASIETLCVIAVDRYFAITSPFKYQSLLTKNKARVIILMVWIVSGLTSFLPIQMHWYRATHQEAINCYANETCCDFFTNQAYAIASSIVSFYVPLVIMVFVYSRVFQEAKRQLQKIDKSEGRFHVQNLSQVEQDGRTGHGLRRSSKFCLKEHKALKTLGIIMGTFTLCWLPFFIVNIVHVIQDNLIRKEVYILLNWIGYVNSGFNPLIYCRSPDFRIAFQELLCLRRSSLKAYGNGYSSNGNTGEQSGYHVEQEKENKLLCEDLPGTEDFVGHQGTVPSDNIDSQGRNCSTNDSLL

SMILES | Potency [1] | Potency [2] | Potency [3] | Potency [4] | Potency [5] | Potency [6] | Potency [7] | Potency [8] | Potency [9] | Potency [10] | Potency [11] | Potency [12] | Potency [13] | Potency [14] | Potency [15] | Potency [16] | Potency [17] | Potency [18] | Potency [19] | Potency [20]
CC(C)(C)NCC(O)COc1ccccc1OCC1CCCO1 (stereo not given) | inactive | inactive | inactive | inactive | inactive | inactive | inactive | inactive | inactive | inactive | inactive | inactive | inactive | inactive | inactive | 26.6 nM (active) | inactive | inactive | – | –
FC(F)(F)c1ccccc1-n1ccnc1 | inactive | inactive | inactive | inactive | inactive | inactive | inactive | inactive | inactive | inactive | inactive | inactive | inactive | inactive | inactive | inactive | inactive | inactive | inactive | –
CCCCC(CC)COC(=O)c1ccc(O)cc1 (stereo not given) | 27.2 µM (active) and 30.6 µM (active) | inactive | inactive | inactive | inactive | inactive | inactive | 40.8 µM (active) | 45.8 µM (active) | 37.5 µM (active) | inactive | inactive | inactive | – | 40.3 µM (active) | inactive | inactive | inactive | inactive | –
Cc1ccc(S(=O)(=O)NC2CCCCC2)cc1 | inactive | inactive | inactive | inactive | inactive | inactive | inactive | inactive | inactive | – | – | inactive | inactive | inactive | inactive | inactive | inactive | inactive | inactive | inactive
O=C(O)CNC(=O)c1ccccc1I | inactive | inactive | inactive | inactive | inactive | inactive | inactive | inactive | inactive | inactive | inactive | inactive | inactive | inactive | inactive | inactive | – | inactive | inactive | –
C/C=C/CO | inactive | inactive | inactive | inactive | inactive | inactive | inactive | inactive | inactive | – | inactive | inactive | inactive | inactive | inactive | inactive | inactive | inactive | – | inactive
Oc1ccc(OCc2ccccc2)cc1 | inactive | 8.45 µM (active) | inactive | inactive | inactive | inactive | inactive | inactive | inactive | – | – | – | – | inactive | – | inactive | inactive | inactive | inactive | inactive
O=Cc1cccc([N+](=O)[O-])c1 | inactive | inactive | inactive | inactive | inactive | inactive | inactive | inactive | inactive | inactive | inactive | inactive | inactive | inactive | inactive | inactive | inactive | inactive | inactive | –
CCC(=O)OC(C)c1ccccc1 (stereo not given) | inactive | inactive | inactive | inactive | inactive | inactive | inactive | inactive | inactive | inactive | inactive | inactive | inactive | inactive | inactive | – | inactive | – | – | –
CC(=O)O[C@]1(C(C)=O)CC[C@H]2[C@@H]3C=C(C)C4=CC(=O)CC[C@]4(C)[C@H]3CC[C@@]21C | inactive | inactive | inactive | inactive | inactive | inactive | inactive | inactive | inactive | – | – | – | – | – | – | inactive | inactive | inactive | inactive | inactive
CCOCCOCCOCC | inactive | inactive | inactive | inactive | inactive | inactive | inactive | inactive | inactive | inactive | inactive | inactive | inactive | inactive | inactive | inactive | inactive | – | inactive | –
O=C(O)c1cccc(C[C@@H]2COc3ccc(OCc4nc5cc(F)ccc5s4)cc3[C@@H]2O)c1 | inactive | inactive | inactive | inactive | inactive | inactive | inactive | inactive | inactive | – | inactive | inactive | inactive | inactive | inactive | inactive | inactive | inactive | – | inactive
COc1cccc(OC)c1 | inactive | inactive | inactive | inactive | inactive | inactive | inactive | inactive | inactive | inactive | inactive | inactive | – | inactive | inactive | inactive | inactive | inactive | inactive | –
CCCCC1CCC(=O)O1 (stereo not given) | inactive | inactive | inactive | inactive | inactive | inactive | inactive | inactive | inactive | inactive | inactive | inactive | inactive | inactive | – | inactive | inactive | inactive | – | –
CN(CC1(C)CCCO1)S(=O)(=O)c1ccc(Cl)c(S(N)(=O)=O)c1 (stereo not given) | inactive | inactive | inactive | inactive | inactive | inactive | inactive | inactive | inactive | – | – | inactive | inactive | inactive | inactive | inactive | inactive | – | – | inactive

Source: PubChem BioAssay (Tox21)
